Results as given in PubChem BioAssay AID1159580 (chemical genetic matrix, 2015).
In all, about 5,500 compounds went through this assay and about 2,000 (36%) were called active. Inconclusive results (about 18%) are left out. Cut-off read from the data, not from the text of the source: active = normalized growth mostly below about 0.91 (no sharp cut-off); inconclusive = no clear call, values can overlap the other calls; inactive = mostly above about 0.92. The list shows a part of the results.

Experiment: chemical genetic growth profiling, strain panel (AID 1159580);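 note: tested at 20 µM; growth read once vehicle control cultures reached saturation at 30 °C; 1 = growth at the plate median or of vehicle wells; lower values mean less growth of the strain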
Settings: growth OD

Measured: normalized growth

NC[C@H](O)c1ccc(O)c(O)c1
inactive: S. cerevisiae deletion strains, locus YJR066W, strain TOR1, active compounds read low 0.934 | S. cerevisiae deletion strains, locus YJR075W, strain HOC1, active compounds read low 1.02 | S. cerevisiae deletion strains, locus YKL009W, strain mrt4, active compounds read low 1 | S. cerevisiae deletion strains, locus YKL068W, active compounds read low 1.01 | S. cerevisiae deletion strains, locus YKL085W, strain MDH1 (second series), active compounds read low 1.01 | S. cerevisiae deletion strains, locus YKL085W, strain MDH1, active compounds read low 1.01 | S. cerevisiae deletion strains, locus YKL160W, strain elf1, active compounds read low 1.02 | S. cerevisiae deletion strains, locus YKL190W, strain CNB1, active compounds read low 1.01 | S. cerevisiae deletion strains, locus YKR001C, strain vps1, active compounds read low 0.999 | S. cerevisiae deletion strains, locus YKR026C, strain gcn3, active compounds read low 1 | S. cerevisiae deletion strains, locus YKR091W, strain srl3, active compounds read low 1.01 | S. cerevisiae deletion strains, locus YLL001W, strain dnm1, active compounds read low 1.02 | S. cerevisiae deletion strains, locus YLL026W, active compounds read low 1.02 | S. cerevisiae deletion strains, locus YLL041C, strain sdh2, active compounds read low 1 | S. cerevisiae deletion strains, locus YLR027C, strain aat2, active compounds read low 1.01 | S. cerevisiae deletion strains, locus YLR039C, strain RIC1, active compounds read low 1 | S. cerevisiae deletion strains, locus YLR058C, strain SHM2, active compounds read low 1.01 | S. cerevisiae deletion strains, locus YLR102C, strain apc9, active compounds read low 1.02 | S. cerevisiae deletion strains, locus YLR113W, strain HOG1, active compounds read low 0.97 | S. cerevisiae deletion strains, locus YLR221C, strain rsa3, active compounds read low 1.01 | S. cerevisiae deletion strains, locus YLR258W, strain gsy2, active compounds read low 1.01 | S. cerevisiae deletion strains, locus YLR262C, strain YPT6 (second series), active compounds read low 1.02 | S. cerevisiae deletion strains, locus YLR262C, strain YPT6, active compounds read low 1.04 | S. cerevisiae deletion strains, locus YLR268W, strain sec22, active compounds read low 1.04 | S. cerevisiae deletion strains, locus YLR320W, strain mms22, active compounds read low 1.04 | S. cerevisiae deletion strains, locus YLR330W, strain CHS5, active compounds read low 1.01 | S. cerevisiae deletion strains, locus YLR342W, strain FKS1 (second series), active compounds read low 1.01 | S. cerevisiae deletion strains, locus YLR342W, strain FKS1, active compounds read low 1.01 | S. cerevisiae deletion strains, locus YLR357W, strain rsc2, active compounds read low 0.938 | S. cerevisiae deletion strains, locus YLR370C, strain arc18, active compounds read low 1.01 | S. cerevisiae deletion strains, locus YLR371W, strain rom2, active compounds read low 1.03 | S. cerevisiae deletion strains, locus YLR384C, strain iki3, active compounds read low 1 | S. cerevisiae deletion strains, locus YLR418C, strain cdc73, active compounds read low 1 | S. cerevisiae deletion strains, locus YML016C, strain PPZ1, active compounds read low 1 | S. cerevisiae deletion strains, locus YML032C, strain rad52, active compounds read low 1.02 | S. cerevisiae deletion strains, locus YML120C, strain ndi1, active compounds read low 1 | S. cerevisiae deletion strains, locus YML124C, strain tub3, active compounds read low 1.01 | S. cerevisiae deletion strains, locus YMR078C, strain ctf18, active compounds read low 1.02 | S. cerevisiae deletion strains, locus YMR125W, strain sto1, active compounds read low 0.952 | S. cerevisiae deletion strains, locus YMR129W, active compounds read low 0.993 | S. cerevisiae deletion strains, locus YMR205C, strain PFK2, active compounds read low 1.06 | S. cerevisiae deletion strains, locus YMR223W, strain ubp8, active compounds read low 0.99 | S. cerevisiae deletion strains, locus YMR231W, strain pep5, active compounds read low 0.995 | S. cerevisiae deletion strains, locus YMR263W, strain SAP30, active compounds read low 1.01 | S. cerevisiae deletion strains, locus YMR307W, strain GAS1, active compounds read low 0.979 | S. cerevisiae deletion strains, locus YNL067W, strain RPL9B, active compounds read low 1.01 | S. cerevisiae deletion strains, locus YNL071W, strain lat1, active compounds read low 0.997 | S. cerevisiae deletion strains, locus YNL183C, strain NPR1, active compounds read low 0.948 | S. cerevisiae deletion strains, locus YNL209W, strain ssb2, active compounds read low 0.999 | S. cerevisiae deletion strains, locus YNL233W, strain BNI4, active compounds read low 1.01 | S. cerevisiae deletion strains, locus YNL248C, strain rpa49, active compounds read low 0.978 | S. cerevisiae deletion strains, locus YNL250W, strain rad50, active compounds read low 1.01 | S. cerevisiae deletion strains, locus YNL271C, strain bni1, active compounds read low 1.01 | S. cerevisiae deletion strains, locus YNL298W, strain CLA4, active compounds read low 1 | S. cerevisiae deletion strains, locus YNL307C, strain MCK1, active compounds read low 1.02 | S. cerevisiae deletion strains, locus YNL322C, strain KRE1 (second series), active compounds read low 1.01 | S. cerevisiae deletion strains, locus YNR049C, strain mso1, active compounds read low 1.01 | S. cerevisiae deletion strains, locus YNR052C, strain pop2, active compounds read low 1.01 | S. cerevisiae deletion strains, locus YOL006C, strain TOP1, active compounds read low 0.941 | S. cerevisiae deletion strains, locus YOL012C, strain htz1 1.04 | S. cerevisiae deletion strains, locus YOL147C, strain pex11, active compounds read low 1.01 | S. cerevisiae deletion strains, locus YOR001W, strain rrp6, active compounds read low 0.969 | S. cerevisiae deletion strains, locus YOR061W, strain CKA2, active compounds read low 1.01 | S. cerevisiae deletion strains, locus YOR069W, strain VPS5, active compounds read low 1.01 | S. cerevisiae deletion strains, locus YOR070C, strain gyp1, active compounds read low 1 | S. cerevisiae deletion strains, locus YOR080W, strain dia2, active compounds read low 1.01 | S. cerevisiae deletion strains, locus YOR083W, strain WHI5, active compounds read low 1.05 | S. cerevisiae deletion strains, locus YOR106W, strain vam3, active compounds read low 1.04 | S. cerevisiae deletion strains, locus YOR136W, strain idh2, active compounds read low 1.02 | S. cerevisiae deletion strains, locus YOR144C, strain elg1, active compounds read low 1.01 | S. cerevisiae deletion strains, locus YOR184W, strain ser1, active compounds read low 1.06 | S. cerevisiae deletion strains, locus YOR231W, strain MKK1, active compounds read low 1 | S. cerevisiae deletion strains, locus YOR265W, strain rbl2, active compounds read low 1.01 | S. cerevisiae deletion strains, locus YOR270C, strain vph1, active compounds read low 0.944 | S. cerevisiae deletion strains, locus YOR290C, strain snf2, active compounds read low 1.01 | S. cerevisiae deletion strains, locus YOR316C, strain cot1, active compounds read low 1.01 | S. cerevisiae deletion strains, locus YPL051W, strain arl3, active compounds read low 0.99 | S. cerevisiae deletion strains, locus YPL078C, strain atp4, active compounds read low 1.01 | S. cerevisiae deletion strains, locus YPL106C, strain sse1, active compounds read low 1 | S. cerevisiae deletion strains, locus YPL240C, strain hsp82, active compounds read low 0.994 | S. cerevisiae deletion strains, locus YPL241C, strain CIN2, active compounds read low 1.01 | S. cerevisiae deletion strains, locus YPL256C, strain CLN2, active compounds read low 0.961 | S. cerevisiae deletion strains, locus YPR119W, strain clb2, active compounds read low 1.02 | S. cerevisiae deletion strains, locus YPR141C, strain kar3, active compounds read low 1.01 | S. cerevisiae deletion strains, locus YPR163C, strain tif3, active compounds read low 1.01 | S. cerevisiae deletion strains, locus YPR167C, strain met16, active compounds read low 1.02 | S. cerevisiae deletion strains, strain wtn01, active compounds read low 1.02 | S. cerevisiae strains, strain wild type, active compounds read low 1.01
active: S. cerevisiae deletion strains, locus YMR058W, strain fet3, active compounds read low 0.841
